CCHFV vOTU inh – blocks the CCHF virus ovarian tumor domain protease | CCHFV vOTU protease, Pep-AMC fluorescence | inhibition, % at 11.5 µM | hit rate 0.55% among 370,000; in the data active means inhibition above about 30%; further: 0% = vehicle wells with enzyme and 100% = no enzyme wells
Sa ugtP lethal – compounds lethal to S. aureus RN4220 ugtP deletion mutant; OD600 growth, 16 h; growth inhibition, % (no concentration beside the values); hit rate 0.54% among 330,000; in the data active means growth inhibition above about 68%;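 further: plate controls were untreated wells for no effect and antibiotic for full effect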
Sa RN4220 lethal – kills Staphylococcus aureus RN4220. S. aureus RN4220 growth, OD600, 16 h. AID 1259311. hit rate 0.33% among 330,000. inhibition, % (no concentration beside the values); in the data active means inhibition above about 85%;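 further: plate controls were untreated cells for no effect and reference antibiotic for full effect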
Mtb hypoxia inh – reduces hypoxia-regulated biosensor signal in M. tuberculosis | fluorescence inhibition, % (concentration not given with the values) | hit rate 0.1% among 300,000 | AID 1159583 | M. tuberculosis hypoxia-regulated fluorescent reporter, fluorescence; in the data active means fluorescence inhibition mostly above about 23%, no sharp cut-off; inactive means mostly below about 17%
PriA SSB inh – blocks PriA binding to SSB C-terminal tail; AlphaScreen SSBct-PriA binding, biotinylated peptide; inhibition, % at 33 µM; hit rate 0.6% among 430,000; in the data active means inhibition mostly above about 37%, no sharp cut-off; inactive means mostly below about 20%;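 further: plate controls were negative control peptide for no effect and reference peptide for full effect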
* marks the source's active call; other numbers are inactive results; i = inactive; x = no result shown; + = active, no number. The list is not random: actives were taken first. Their share in the collection is about 1.4%.

SMILES	CCHFV vOTU inh	Sa ugtP lethal	Sa RN4220 lethal	Mtb hypoxia inh	PriA SSB inh
CN1CCN(C(CN)c2ccsc2)CC1 (centres undefined)	x	x	x	x	15
CCOC(=O)c1ccccc1NC(=O)CSc1nccn1Cc1ccc2c(c1)OCO2	x	x	x	x	43*
Cc1cccc(Cn2c(N3CCCCC3C)nc3c2c(=O)[nH]c(=O)n3C)c1 (centres undefined)	30*	3	10	0	-6
CN(C)CCCN(C(=O)c1ccc(S(=O)(=O)N2CCCc3ccccc32)cc1)c1nc2c(Cl)cccc2s1	x	x	x	x	39*
CC1=NN(c2ccccc2)C(=O)C1=Cc1ccccc1	17	x	x	x	x
c1cc2c3c(cccc3c1)NC1(CCCCCC1)N2	5	-23	2	-91	5
CCOC(=O)CCC(=O)N1CCc2ccccc21	x	x	x	x	-14
Oc1ccc(COC2CCCCC2)c2cccnc12	x	x	x	x	108*
C=CCN(CC=C)S(=O)(=O)c1ccc2nc(NS(=O)(=O)c3ccc(OC)cc3)sc2c1	x	x	x	x	-5
CCc1cccc(C)c1NC(=S)NCc1ccc2[nH]c(C)cc2c1	9	-8	-7	2	42*
Cc1nc(NCCNC(=O)C2CCCO2)cc(Nc2ccccn2)n1 (centres undefined)	x	x	x	x	-17
CC(C)N(CC#CCNC(=O)c1ccc2ccccc2n1)C(C)C	x	x	x	x	-9
CCN(CC)S(=O)(=O)c1ccc(NC(=S)NC(=O)CC(C)C)cc1	7	89*	-2	8	-8
CC(=O)c1ccc(NC(=O)CN2C(=O)COc3ccccc32)cc1	x	x	x	x	56*
Cc1cccc(C=Nc2sc3c(c2C(=O)OC(C)(C)C)CCN(C)C3)c1O	x	6	3	7	45*
C=CCSc1nc2c(c(C3CC=CCC3)c1C#N)CCC2 (centres undefined)	-9	97*	-4	3	-23
c1ccc(C[n+]2c(-c3ccccc3)csc2Nc2ccccc2)cc1	-1	85*	-10	9	2
CCOC(=O)CSc1nnc(CNC(=O)c2cccc(C)c2)n1-c1cc(C)ccc1C	x	x	x	x	3
COc1c2c(cc3c1[C@H](CC(=O)c1ccc(-c4ccc(F)cc4)o1)N(C)CC3)OCO2	x	x	x	x	-7
COc1ccccc1-c1cn2nnc(C(=O)NCc3c(C)noc3C)c2c(=O)[nH]1	x	x	x	x	25*
CSc1nc(Cl)c(Cc2ccc(OC(C)C)cc2)c(N(C)C)n1	18	94*	-13	6	-28
CN1NC(C(=O)Nc2nc(-c3ccccn3)cs2)=CCC1=O	x	x	x	x	124*
Cc1ccc(C(=O)N2CCN(Cc3ccccc3)CC2)o1	-5	1	3	x	-10
O=C(Nc1nc(-c2cccs2)cs1)C1CCCCN1S(=O)(=O)c1cccs1 (centres undefined)	x	x	x	x	5
O=C(Nc1ccc(-c2ccc3nnc(-c4ccccn4)n3n2)cc1)c1ccccc1Cl	x	x	x	x	82*
SMILES	CCHFV vOTU inh	Sa ugtP lethal	Sa RN4220 lethal	Mtb hypoxia inh	PriA SSB inh
COc1ccc(C=NNS(=O)(=O)c2ccccc2)cc1OC	x	-4	2	11	-1
CN1C=CC=C/C1=C(/C#N)c1nc(-c2ccc(Cl)cc2)cs1	x	x	x	x	134*
Cc1ccc(CN=C2Nc3ccccc3CS2)cc1	-3	82*	41	-21	-29
O=C(Nc1ccccc1)c1ccc2nc(-c3ccco3)c(-c3ccco3)nc2c1	48*	-10	18	8	32
NCCCCc1ccc2ccc3cccc4ccc1c2c34	-4	100*	101*	9	5
CCOC(=O)c1cc2c(OC)ccc(OC)c2n1CC(=O)c1ccccc1	1	89*	3	8	-8
N#CC(C#N)=C1C=CC=CN1/C(=C\c1ccco1)C(=O)c1ccccc1	-14	74	37	19	-1
CC(C)Cc1ccc(C(C)c2nc3ccccc3n2CC(N)=O)cc1 (centres undefined)	x	x	x	x	-13
ON=Cc1cc(Br)ccc1OCc1cccc(F)c1	x	82*	2	x	6
COc1ccc(C(=O)COC(=O)CN2CC(=O)Oc3ccccc32)cc1Br	-8	0	3	x	80*
CCCCC(=O)OCc1c(-c2cccc(OC)c2)ncc2ccccc12	18	86*	7	14	-23
COc1ccccc1NC(=O)CSc1ccc(-c2cccnc2)nn1	x	x	x	x	-7
COc1cccc(CNC(=O)Cn2cnc3c(sc4nc(C)cc(C)c43)c2=O)c1	x	x	x	x	1
CCOC(=O)c1cn[nH]c1S(=O)(=O)Nc1cccc(SC)c1	x	x	x	x	2
CC(=O)Nc1cccc(C(=O)Nc2nc(-c3ccccn3)cs2)c1	x	x	x	x	67*
O=c1c2ccccc2sn1-c1ccc(F)cc1	-9	47	29	2	0
O=C(/C=C/c1ccco1)NC(=S)Nc1cccc(-c2nc3ccccc3o2)c1	10	98*	15	x	6
Cc1ccccc1-[n+]1c(-c2ccccc2)cc(-c2ccccc2)cc1-c1ccccc1	0	101*	100*	x	-4
CC1(C)S[C@@H]2[C@H](NC(=O)[C@H](N)c3ccccc3)C(=O)N2[C@H]1C(=O)OC1OC(=O)c2ccccc21 (some centres undefined)	-66	x	x	x	-7
O=C(c1ccc(CS(=O)Cc2ccc(Cl)cc2)o1)N1CCN(c2ccccc2)CC1 (centres undefined)	1	94*	-6	-3	0
NC(=O)c1c(NC(=O)Cc2ccc(F)cc2)sc2c1CCCCC2	x	x	x	x	0
O=C(Cn1ccc2ccccc21)Nc1cc(N2CCN(Cc3ccccc3)CC2)ncn1	x	x	x	x	44*
CC(=O)N1N=C(c2ccc([N+](=O)[O-])cc2)CC1c1ccccc1Cl (centres undefined)	15	-6	-1	-2	45*
C=CCc1ccc(Oc2nnc(-c3ccc(C)cc3)c3ccccc23)c(OC)c1	x	x	x	x	-18
O=c1sc2ccccc2n1Cc1nnc(SCc2ccccc2F)n1CCc1ccccc1	x	x	x	x	-6
SMILES	CCHFV vOTU inh	Sa ugtP lethal	Sa RN4220 lethal	Mtb hypoxia inh	PriA SSB inh
CCCN1CCCc2cc(CCNS(=O)(=O)c3cc(Cl)ccc3OC)ccc21	x	x	x	x	56*
Cc1cccc(N2CCN(S(=O)(=O)c3cccc4nonc34)CC2)c1C	-16	40	11	4	39*
CC(=O)CC(O)CC(=O)C1OC(=O)C(C)CC=CCc2ccccc21 (centres undefined)	x	4	4	6	x
COc1ccc2nc(Nc3ccc4nc(C)sc4c3)sc2c1	x	x	x	x	16
Oc1ccc(CSc2ccccc2)c2cccnc12	x	x	x	x	88*
Cc1ccc(C(C#N)c2ccc3c(C(F)(F)F)cc(C(F)(F)F)nc3n2)cc1 (centres undefined)	14	3	0	x	30
Oc1c(Cl)cc(Cl)cc1/C=C/c1ccc2cccc(O)c2n1	8	86	91*	-1	-18
CCOc1ccc(CCNC(=O)c2ccc(CS(=O)Cc3ccc(Cl)cc3)o2)cc1OCC (centres undefined)	11	15	3	4	-4
COc1ccc(Cc2nnc(SCC(=O)N3CCN(c4ccccc4)CC3)o2)cc1	1	0	1	10	6

Screens as filed in PubChem.
